The supplement of paper PMC10849652
Targets with a hit are over-represented here; the source holds about 7,900 in all. About 0.6% of all pairs of compound and target were hits. A number with no mark means an inactive call.

How the values were obtained:
Assay in all cases: log2 fold change, soluble protein after heating vs DMSO (PISA); higher = thermal stabilisation; K562 cells, 10 uM, 30 min; active = over 0.2 and 3.5 SD of the protein, either way, in both replicates (recomputed)
saracatinib = compound: CN1CCN(CCOc2cc(OC3CCOCC3)c3c(Nc4c(Cl)ccc5c4OCO5)ncnc3c2)CC1 [saracatinib]
In short: (§1)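 K562 cells at 2×10^6 cells/mL were given 10 μM compound for 30 min. Aliquots then went through 3 min of heating across 48°C-58°C, were pooled, and were extracted in PBS with 0.5% NP-40 at 4°C, and the supernatant after 21,000xg for 90 min was quantified by TMTpro 16plex LC-MS/MS with channel sums equalised. Thermal stability relative to control samples, from duplicates, is given as log2 fold change.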

sotrastaurin = compound: CN1CCN(c2nc(C3=C(c4c[nH]c5ccccc45)C(=O)NC3=O)c3ccccc3n2)CC1 [sotrastaurin]
In short: as §1

alvocidib = compound: CN1CC[C@H](c2c(O)cc(O)c3c(=O)cc(-c4ccccc4Cl)oc23)[C@H](O)C1 [alvocidib]
In short: as §1

Tubastatin A = compound: CN1CCc2c(c3ccccc3n2Cc2ccc(C(=O)NO)cc2)C1 [Tubastatin A]
In short: as §1

[1] = compound: CNC(=O)C1=CC=CC=C1NC2=NC(=NC=C2Cl)NC3=C(C=C(C=C3)N4CCOCC4)OC
In short: as §1

defactinib = compound: CNC(=O)c1ccc(Nc2ncc(C(F)(F)F)c(NCc3nccnc3N(C)S(C)(=O)=O)n2)cc1 [defactinib]
In short: as §1

rucaparib = compound: CNCc1ccc(-c2[nH]c3cc(F)cc4c3c2CCNC4=O)cc1 [rucaparib]
In short: as §1

[2] = compound: CNc1nc(-c2ccc3c(N)n[nH]c3c2)cc(N2C[C@@H](C(=O)NC3CCCCC3)CC[C@H]2C)n1
In short: as §1

encorafenib = compound: COC(=O)N[C@@H](C)CNc1nccc(-c2cn(C(C)C)nc2-c2cc(Cl)cc(NS(C)(=O)=O)c2F)n1 [encorafenib]
In short: as §1

[3] = compound: COC(=O)[C@H](CCSC)NC(=O)C1=C(C=C(C=C1)NC[C@H](CS)N)C2=CC=CC=C2
In short: as §1

[4] = compound: COC1=CC=C(C=C1)CN2C=CC3=C2C=C(C=C3)C(=O)NO
In short: as §1

filanesib = compound: CON(C)C(=O)N1N=C(c2cc(F)ccc2F)S[C@@]1(CCCN)c1ccccc1 [filanesib]
In short: as §1

zotarolimus = compound: CO[C@H]1C[C@@H]2CC[C@@H](C)[C@@](O)(O2)C(=O)C(=O)N2CCCC[C@H]2C(=O)O[C@H]([C@H](C)C[C@@H]2CC[C@H](n3cnnn3)[C@H](OC)C2)CC(=O)[C@H](C)/C=C(\C)[C@@H](O)[C@@H](OC)C(=O)[C@H](C)C[C@H](C)/C=C/C=C/C=C/1C [zotarolimus]
In short: as §1

idasanutlin = compound: COc1cc(C(=O)O)ccc1NC(=O)[C@@H]1N[C@@H](CC(C)(C)C)[C@](C#N)(c2ccc(Cl)cc2F)[C@H]1c1cccc(Cl)c1F [idasanutlin]
In short: as §1

alisertib = compound: COc1cc(Nc2ncc3c(n2)-c2ccc(Cl)cc2C(c2c(F)cccc2OC)=NC3)ccc1C(=O)O [alisertib]
In short: as §1

[5] = compound: COc1cc2nc(-c3cc(F)ccc3O)nc(N[C@@H]3CNC[C@H]3C(C)(C)O)c2cc1OC
In short: as §1

gefitinib = compound: COc1cc2ncnc(Nc3ccc(F)c(Cl)c3)c2cc1OCCCN1CCOCC1 [gefitinib]
In short: as §1

[6] = compound: COc1cccc2cc(-c3nc([C@H]4CC[C@H](C(=O)O)CC4)n4ncnc(N)c34)[nH]c12
In short: as §1

lapatinib = compound: CS(=O)(=O)CCNCc1ccc(-c2ccc3ncnc(Nc4ccc(OCc5cccc(F)c5)c(Cl)c4)c3c2)o1 [lapatinib]
In short: as §1

pictilisib = compound: CS(=O)(=O)N1CCN(Cc2cc3nc(-c4cccc5[nH]ncc45)nc(N4CCOCC4)c3s2)CC1 [pictilisib]
In short: as §1

Sequence of UniProt Q14181 (Q14181 whole entry, looked up): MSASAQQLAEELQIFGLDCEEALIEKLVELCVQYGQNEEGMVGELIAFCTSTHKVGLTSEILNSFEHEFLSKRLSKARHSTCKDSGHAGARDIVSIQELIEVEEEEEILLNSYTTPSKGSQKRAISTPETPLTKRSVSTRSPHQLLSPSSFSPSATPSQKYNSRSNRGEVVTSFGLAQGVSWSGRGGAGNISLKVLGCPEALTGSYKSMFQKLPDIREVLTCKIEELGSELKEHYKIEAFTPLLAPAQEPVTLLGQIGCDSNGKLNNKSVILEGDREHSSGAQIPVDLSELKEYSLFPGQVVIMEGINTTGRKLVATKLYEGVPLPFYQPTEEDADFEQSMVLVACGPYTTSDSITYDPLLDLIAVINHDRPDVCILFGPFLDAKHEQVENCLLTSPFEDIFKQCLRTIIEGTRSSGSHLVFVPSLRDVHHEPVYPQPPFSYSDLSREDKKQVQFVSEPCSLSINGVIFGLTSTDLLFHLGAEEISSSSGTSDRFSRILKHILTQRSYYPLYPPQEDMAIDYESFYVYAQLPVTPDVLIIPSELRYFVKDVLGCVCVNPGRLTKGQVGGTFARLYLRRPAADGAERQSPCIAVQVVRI
Sequence of UniProt Q13523 (Q13523 whole entry, looked up): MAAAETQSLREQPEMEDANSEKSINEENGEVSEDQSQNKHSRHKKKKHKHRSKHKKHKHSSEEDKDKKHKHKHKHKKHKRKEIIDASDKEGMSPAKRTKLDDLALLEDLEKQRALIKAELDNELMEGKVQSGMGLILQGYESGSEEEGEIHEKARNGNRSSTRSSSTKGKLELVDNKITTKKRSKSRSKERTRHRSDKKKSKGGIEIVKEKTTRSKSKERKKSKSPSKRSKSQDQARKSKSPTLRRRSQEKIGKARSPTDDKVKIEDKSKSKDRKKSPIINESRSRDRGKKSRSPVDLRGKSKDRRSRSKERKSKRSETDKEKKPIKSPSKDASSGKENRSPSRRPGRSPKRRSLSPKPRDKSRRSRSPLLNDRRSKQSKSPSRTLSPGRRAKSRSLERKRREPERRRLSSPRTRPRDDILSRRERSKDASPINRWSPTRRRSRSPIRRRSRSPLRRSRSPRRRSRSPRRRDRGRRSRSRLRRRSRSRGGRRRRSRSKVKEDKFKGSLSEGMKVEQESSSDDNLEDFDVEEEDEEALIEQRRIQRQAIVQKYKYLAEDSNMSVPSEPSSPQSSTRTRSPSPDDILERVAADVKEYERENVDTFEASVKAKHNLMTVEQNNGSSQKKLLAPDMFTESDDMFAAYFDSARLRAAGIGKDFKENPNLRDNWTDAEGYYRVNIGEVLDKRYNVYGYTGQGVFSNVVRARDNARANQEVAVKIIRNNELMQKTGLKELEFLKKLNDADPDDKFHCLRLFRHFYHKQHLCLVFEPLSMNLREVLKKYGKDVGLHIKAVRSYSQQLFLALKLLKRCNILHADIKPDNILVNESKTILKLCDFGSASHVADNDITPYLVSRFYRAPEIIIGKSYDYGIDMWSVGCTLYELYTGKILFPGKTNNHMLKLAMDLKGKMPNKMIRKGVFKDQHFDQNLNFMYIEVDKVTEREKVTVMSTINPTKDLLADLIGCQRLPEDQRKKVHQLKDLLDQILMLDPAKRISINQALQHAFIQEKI
Sequence of UniProt Q16512 (Q16512 whole entry, looked up): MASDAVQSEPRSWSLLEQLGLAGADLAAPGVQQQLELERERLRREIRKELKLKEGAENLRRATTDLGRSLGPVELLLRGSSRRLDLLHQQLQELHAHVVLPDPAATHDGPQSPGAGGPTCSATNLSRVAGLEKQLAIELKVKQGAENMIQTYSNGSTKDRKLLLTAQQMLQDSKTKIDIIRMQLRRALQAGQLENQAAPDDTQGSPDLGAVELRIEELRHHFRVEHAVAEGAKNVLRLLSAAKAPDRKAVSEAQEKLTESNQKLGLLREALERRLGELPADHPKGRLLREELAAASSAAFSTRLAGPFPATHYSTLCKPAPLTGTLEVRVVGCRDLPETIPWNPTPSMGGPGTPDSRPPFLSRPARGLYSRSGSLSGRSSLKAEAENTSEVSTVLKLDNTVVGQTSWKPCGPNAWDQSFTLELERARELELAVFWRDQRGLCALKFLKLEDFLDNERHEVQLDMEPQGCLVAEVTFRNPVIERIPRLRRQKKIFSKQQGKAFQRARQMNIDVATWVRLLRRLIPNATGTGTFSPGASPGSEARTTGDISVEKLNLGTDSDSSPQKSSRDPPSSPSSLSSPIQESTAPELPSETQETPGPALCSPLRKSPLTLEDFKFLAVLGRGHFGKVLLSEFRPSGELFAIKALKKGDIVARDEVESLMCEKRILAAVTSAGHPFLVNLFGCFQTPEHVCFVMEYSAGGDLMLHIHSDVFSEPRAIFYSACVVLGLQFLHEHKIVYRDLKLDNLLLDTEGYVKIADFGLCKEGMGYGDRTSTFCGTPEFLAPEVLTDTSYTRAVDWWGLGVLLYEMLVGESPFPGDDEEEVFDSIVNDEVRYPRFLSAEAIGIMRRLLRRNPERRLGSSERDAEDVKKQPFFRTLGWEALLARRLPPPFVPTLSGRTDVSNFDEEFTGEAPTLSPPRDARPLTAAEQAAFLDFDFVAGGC
Sequence of UniProt Q7Z7A4 (Q7Z7A4 whole entry, looked up): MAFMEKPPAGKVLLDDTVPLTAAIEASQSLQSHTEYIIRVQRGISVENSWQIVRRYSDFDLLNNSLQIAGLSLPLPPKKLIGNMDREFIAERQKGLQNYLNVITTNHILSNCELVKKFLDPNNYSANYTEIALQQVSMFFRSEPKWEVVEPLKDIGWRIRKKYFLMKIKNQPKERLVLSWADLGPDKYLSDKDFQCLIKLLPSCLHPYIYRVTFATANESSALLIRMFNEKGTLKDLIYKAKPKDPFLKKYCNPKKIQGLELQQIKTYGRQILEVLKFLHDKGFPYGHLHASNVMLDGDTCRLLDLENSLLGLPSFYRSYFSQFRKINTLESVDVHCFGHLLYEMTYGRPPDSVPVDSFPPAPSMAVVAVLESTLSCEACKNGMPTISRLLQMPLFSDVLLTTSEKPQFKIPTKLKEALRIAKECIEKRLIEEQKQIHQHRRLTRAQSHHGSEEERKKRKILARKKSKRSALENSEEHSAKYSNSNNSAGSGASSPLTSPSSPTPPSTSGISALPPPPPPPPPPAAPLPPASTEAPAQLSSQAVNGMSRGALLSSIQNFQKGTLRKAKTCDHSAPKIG
Sequence of UniProt Q8TAP8 (Q8TAP8 whole entry, looked up): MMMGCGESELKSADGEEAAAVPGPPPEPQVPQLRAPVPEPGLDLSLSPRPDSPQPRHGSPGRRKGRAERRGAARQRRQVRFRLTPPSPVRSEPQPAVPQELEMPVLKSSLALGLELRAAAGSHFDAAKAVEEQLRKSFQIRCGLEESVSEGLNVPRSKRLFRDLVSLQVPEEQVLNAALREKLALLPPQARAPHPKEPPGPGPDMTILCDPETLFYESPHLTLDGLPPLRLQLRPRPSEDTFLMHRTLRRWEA
Sequence of UniProt Q9NW08 (Q9NW08 whole entry, looked up): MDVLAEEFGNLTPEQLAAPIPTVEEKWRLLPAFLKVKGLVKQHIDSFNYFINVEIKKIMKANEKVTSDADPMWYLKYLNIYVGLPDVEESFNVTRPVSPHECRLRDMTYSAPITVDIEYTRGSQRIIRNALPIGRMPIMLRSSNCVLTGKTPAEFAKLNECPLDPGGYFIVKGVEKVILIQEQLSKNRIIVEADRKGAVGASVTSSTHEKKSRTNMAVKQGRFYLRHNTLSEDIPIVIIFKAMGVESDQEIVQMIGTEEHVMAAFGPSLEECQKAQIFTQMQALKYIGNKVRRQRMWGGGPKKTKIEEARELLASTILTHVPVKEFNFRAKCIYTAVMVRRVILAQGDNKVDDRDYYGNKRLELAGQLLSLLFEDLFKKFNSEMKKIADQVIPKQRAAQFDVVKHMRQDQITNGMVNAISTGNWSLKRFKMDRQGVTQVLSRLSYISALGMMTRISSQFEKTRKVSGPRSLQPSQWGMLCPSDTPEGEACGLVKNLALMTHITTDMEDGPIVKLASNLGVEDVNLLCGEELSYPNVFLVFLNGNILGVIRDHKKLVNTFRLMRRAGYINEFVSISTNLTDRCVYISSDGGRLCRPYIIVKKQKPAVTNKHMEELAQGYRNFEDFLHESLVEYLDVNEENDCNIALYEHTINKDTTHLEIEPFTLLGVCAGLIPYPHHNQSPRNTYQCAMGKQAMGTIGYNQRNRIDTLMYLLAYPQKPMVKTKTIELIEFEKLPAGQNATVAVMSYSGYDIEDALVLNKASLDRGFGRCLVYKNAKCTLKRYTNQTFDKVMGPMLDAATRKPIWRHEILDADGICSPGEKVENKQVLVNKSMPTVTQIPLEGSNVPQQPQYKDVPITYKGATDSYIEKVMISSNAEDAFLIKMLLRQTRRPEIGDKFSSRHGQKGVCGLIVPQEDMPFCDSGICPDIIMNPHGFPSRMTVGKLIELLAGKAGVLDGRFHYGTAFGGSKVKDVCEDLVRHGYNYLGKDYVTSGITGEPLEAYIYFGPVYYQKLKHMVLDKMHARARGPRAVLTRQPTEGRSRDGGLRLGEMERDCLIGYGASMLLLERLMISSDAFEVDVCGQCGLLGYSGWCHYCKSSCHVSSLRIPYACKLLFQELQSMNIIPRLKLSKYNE
Sequence of UniProt Q15172 (Q15172 whole entry, looked up): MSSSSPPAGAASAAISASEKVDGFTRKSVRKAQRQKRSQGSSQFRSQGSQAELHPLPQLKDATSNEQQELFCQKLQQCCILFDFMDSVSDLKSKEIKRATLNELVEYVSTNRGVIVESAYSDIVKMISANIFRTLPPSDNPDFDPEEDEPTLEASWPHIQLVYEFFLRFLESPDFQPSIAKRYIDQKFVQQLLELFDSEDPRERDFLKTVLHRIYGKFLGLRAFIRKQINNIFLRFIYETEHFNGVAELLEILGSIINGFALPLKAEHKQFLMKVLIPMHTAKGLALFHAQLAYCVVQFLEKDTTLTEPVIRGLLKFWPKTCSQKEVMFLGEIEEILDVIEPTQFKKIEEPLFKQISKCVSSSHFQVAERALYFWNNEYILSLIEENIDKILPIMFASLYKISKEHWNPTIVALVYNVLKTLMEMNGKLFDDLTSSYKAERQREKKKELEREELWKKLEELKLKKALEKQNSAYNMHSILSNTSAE

| Target | log2 fold change (saracatinib) | log2 fold change (sotrastaurin) | log2 fold change (alvocidib) | log2 fold change (Tubastatin A) | log2 fold change [1] | log2 fold change (defactinib) | log2 fold change (rucaparib) | log2 fold change [2] | log2 fold change (encorafenib) | log2 fold change [3] | log2 fold change [4] | log2 fold change (filanesib) | log2 fold change (zotarolimus) | log2 fold change (idasanutlin) | log2 fold change (alisertib) | log2 fold change [5] | log2 fold change (gefitinib) | log2 fold change [6] | log2 fold change (lapatinib) | log2 fold change (pictilisib) |
| --- | --- | --- | --- | --- | --- | --- | --- | --- | --- | --- | --- | --- | --- | --- | --- | --- | --- | --- | --- | --- |
| PKM (UniProt P14618) | 0.012 | 0.024 | 0 | -0.004 | -0.028 | -0.01 | -0.052 | -0.007 | -0.01 | 0.011 | 0 | -0.048 | -0.004 | -0.04 | -0.073 | 0.012 | -0.002 | 0.054 | -0.033 | 0.026 |
| POLR2C (UniProt P19387) | -0.096 | -0.015 | 0.204 | -0.049 | -0.043 | 0.133 | 0.059 | 0.03 | 0.002 | -0.045 | -0.04 | 0.034 | -0.012 | -0.074 | 0.013 | -0.022 | -0.045 | 0.086 | 0.099 | – |
| PDCD6 (UniProt O75340) | 0.038 | -0.014 | -0.003 | 0.001 | 0.026 | -0.017 | -0.048 | -0.153 | 0.002 | 0.004 | -0.06 | -0.124 | -0.03 | -0.106 | 0.092 | 0.047 | -0.021 | 0.013 | -0.035 | 0.038 |
| PPP2R5A (UniProt Q15172) | -0.03 | -0.043 | -0.089 | 0.042 | 0.01 | -0.037 | 0.053 | 0.032 | 0.063 | -0.03 | 0.034 | -0.135 | 0.002 | -0.206 | -0.064 | 0.032 | -0.043 | 0.005 | 0.047 | -0.096 |
| POLA2 (UniProt Q14181) | 0.035 | -0.055 | -0.15 | 0.051 | 0.096 | -0.254 | -0.125 | 0.039 | 0.06 | -0.038 | 0.086 | -0.001 | 0.015 | -0.02 | 0.005 | 0.046 | 0 | -0.015 | 0.018 | 0.051 |
| PTPA (UniProt Q15257) | 0.009 | 0.068 | -0.06 | -0.029 | -0.036 | -0.033 | -0.045 | -0.012 | 0.012 | 0.003 | -0.015 | -0.022 | 0.02 | -0.064 | -0.041 | 0.034 | 0.018 | 0.036 | 0.012 | 0.02 |
| PXK (UniProt Q7Z7A4) | -0.023 | 0.004 | -0.055 | -0.033 | 0.03 | -0.025 | -0.027 | -0.007 | 0.08 | -0.048 | 0.105 | -0.005 | 0.021 | -0.035 | -0.057 | 0.069 | -0.001 | 0.015 | 0.03 | 0.127 |
| POLR3B (UniProt Q9NW08) | -0.056 | -0.129 | -0.074 | -0.045 | -0.004 | -0.03 | -0.032 | -0.047 | 0.039 | -0.028 | 0.026 | 0.065 | 0.075 | 0.008 | -0.086 | 0.08 | 0.105 | -0.135 | 0.008 | -0.019 |
| PSMC4 (UniProt P43686) | -0.041 | -0.011 | 0.047 | -0.026 | -0.032 | 0.074 | 0.039 | 0.037 | 0.019 | 0.005 | -0.052 | 0.066 | 0.008 | 0.017 | -0.049 | -0.007 | -0.052 | -0.022 | 0.033 | -0.099 |
| PRKACB isoform 2 (UniProt P22694) | -0.013 | -0.119 | -0.014 | -0.035 | -0.101 | 0.004 | 0.002 | 0.018 | 0.011 | 0.022 | -0.045 | -0.098 | 0.021 | -0.01 | -0.037 | 0.124 | 0.015 | 0.03 | -0.018 | -0.018 |
| PIP4K2C (UniProt Q8TBX8) | -0.049 | -0.035 | 0.54 | 0.133 | 0.371 | 0.527 | 0.011 | -0.042 | 0.051 | -0.113 | 0.058 | -0.025 | -0.021 | -0.186 | -0.021 | 0.866 (active) | 0.115 | 0.684 | -0.043 | 0.134 |
| PRPF4B (UniProt Q13523) | -0.064 | -0.047 | -0.052 | 0.085 | -0.209 | -0.32 | 0.022 | -0.146 | 0.02 | 0.046 | -0.024 | 0.253 | 0.187 | 0.164 | -0.047 | -0.1 | -0.023 | 0.003 | 0.19 | 0.097 |
| PRPF3 (UniProt O43395) | -0.023 | -0.114 | 0.24 | 0.07 | -0.021 | -0.239 | -0.041 | -0.001 | 0.171 | -0.025 | 0.18 | -0.038 | -0.048 | -0.029 | 0.031 | -0.07 | 0.06 | 0.072 | -0.02 | -0.022 |
| PSMC2 (UniProt P35998) | -0.024 | -0.03 | 0.046 | -0.01 | -0.014 | 0.061 | 0.033 | 0.035 | 0.018 | 0.001 | -0.076 | 0.049 | -0.03 | 0.033 | -0.05 | -0.034 | -0.051 | -0.05 | 0.059 | -0.067 |
| PKN1 isoform 2 (UniProt Q16512) | -0.018 | -0.645 (active) | -0.048 | 0.026 | -0.088 | -0.121 | 0.022 | 0.026 | 0.024 | -0.014 | 0.001 | 0.019 | 0.046 | -0.05 | -0.021 | -0.217 | 0.001 | -0.044 | -0.009 | -0.007 |
| PPP1R35 (UniProt Q8TAP8) | 0.034 | -0.011 | -0.03 | 0.035 | -0.029 | -0.007 | 0.019 | -0.109 | 0.072 | 0.052 | 0.003 | 0.026 | -0.004 | 0.196 | -0.003 | -0.125 | 0.027 | 0.083 | 0.011 | -0.068 |
